Results as given in the OligoGym collection.
Also: reference of the scale not given here.

Each sequence was assayed against RYR2 (assay: pooled miR-30 sensor sort-seq; sequence = guide strand). Conditions: shRNA.
Sequence TTCACTTGAACTTCTCGTGGGG has a sensor-assay potency score (higher = more potent) of 0.903.
TAAGTTGTAATTGCGCTCCTGT showed a sensor-assay potency score (higher = more potent) of 0.62.
For TAAATCACTGTTTCCATCCAGA, the sensor-assay potency score (higher = more potent) was 0.11.
In the case of TTCATTATTATCCATCACCGAA, the sensor-assay potency score (higher = more potent) is reported as -1.08.
Work on TTGCAGTCCACAACCAGCCAAA yielded a sensor-assay potency score (higher = more potent) of -1.35.
Work on TTTTATTGTAGAATTTTCGGAA yielded a sensor-assay potency score (higher = more potent) of -0.252.
Sequence TTTTGTACTCGGTTCCACCTGA has a sensor-assay potency score (higher = more potent) of 0.606.
TATTCGAGACACATCTACCTTC gave a sensor-assay potency score (higher = more potent) of 0.298.
TTTAGTAGCTTCTTTGTCTTTG showed a sensor-assay potency score (higher = more potent) of 0.401.
For TTCAGTGTGAACATCATGGTGT, the sensor-assay potency score (higher = more potent) was 0.656.

Each sequence was assayed against S100A11 in the same assay as above. Conditions: shRNA.
With AAATTCTGAGAAATCTAGCTGA the sensor-assay potency score (higher = more potent) was 0.4.
ATCCTTTCCAGCATACTTCTGG showed a sensor-assay potency score (higher = more potent) of -0.568.
TCCAGTTTCTTCATCATGCGGT gave a sensor-assay potency score (higher = more potent) of -0.21.
Work on AGTGTAGTTATAACCATCCTTT yielded a sensor-assay potency score (higher = more potent) of -1.48.
AATTCTGAGAAATCTAGCTGAC was tested, and the sensor-assay potency score (higher = more potent) was -0.15.
Work on TTGTGAAGGCAGCTAGTTCTGT yielded a sensor-assay potency score (higher = more potent) of -0.251.
TAGTTCTGTATTCATGAAGCTT gave a sensor-assay potency score (higher = more potent) of -0.971.
Work on TATAACCATCCTTTCCAGCATA yielded a sensor-assay potency score (higher = more potent) of -1.17.
Sequence AAGCTTAGGAACTCTGTCTTGG has a sensor-assay potency score (higher = more potent) of 0.352.
With ATCTAGCTGACCATCACTGTTG the sensor-assay potency score (higher = more potent) was -0.625.
For TTCTGGTTCTTTGTGAAGGCAG, the sensor-assay potency score (higher = more potent) was -0.487.

Each sequence was assayed against S100A4 in the same assay as above. Conditions: shRNA.
In the case of TAGTTCTGACTTGTTGAGCTTG, the sensor-assay potency score (higher = more potent) is reported as -0.701.
For TTGTTGAGCTTGAACTTGTCAC, the sensor-assay potency score (higher = more potent) was -0.424.
For TACTCTTGGAAGTCCACCTCGT, the sensor-assay potency score (higher = more potent) was 0.392.
With TTGCTCAGCATCAAGCACGTGT the sensor-assay potency score (higher = more potent) was -0.253.
Sequence TCAGCTTCTGGAAAGCAGCTTC has a sensor-assay potency score (higher = more potent) of 0.395.
TGAGCTTGAACTTGTCACCCTC gave a sensor-assay potency score (higher = more potent) of 0.664.
For TTTATTGAACTTGCTCAGCATC, the sensor-assay potency score (higher = more potent) was -1.33.
For TTCGTTACACATCATGGCGATG, the sensor-assay potency score (higher = more potent) was -1.19.
TTGAGCTTGAACTTGTCACCCT gave a sensor-assay potency score (higher = more potent) of 0.789.
For TTACACATCATGGCGATGCAGG, the sensor-assay potency score (higher = more potent) was -0.526.
With TTGAACTTGTCACCCTCTTTGC the sensor-assay potency score (higher = more potent) was -0.681.
TGACTTGTTGAGCTTGAACTTG showed a sensor-assay potency score (higher = more potent) of -1.01.

Each sequence was assayed against S100P in the same assay as above. Conditions: shRNA.
For TGGTAGCTCCTTCTCCATCAGC, the sensor-assay potency score (higher = more potent) was -1.75.
Work on TTGCCAACAAACACTTTTGGGA yielded a sensor-assay potency score (higher = more potent) of -0.0452.
Sequence TCCATTGGCGTCCAGGTCCTTG has a sensor-assay potency score (higher = more potent) of -1.46.
In the case of TTGAGCAATTTATCCACGGCAT, the sensor-assay potency score (higher = more potent) is reported as -0.537.
Work on TAATCAGAGGTACATGAGCAGG yielded a sensor-assay potency score (higher = more potent) of -1.43.
In the case of TTCCACTCTGCAGGAAGCCTGG, the sensor-assay potency score (higher = more potent) is reported as -1.03.
In the case of TACATGAGCAGGCTCAGCCTAG, the sensor-assay potency score (higher = more potent) is reported as -0.833.
